# Source: ChEMBL document CHEMBL4513141, “CO-ADD screening of NIH (USA) - Clinical Collection” (2021)
# Entries with a potency or affinity are not part of this list.
# Assays:
# [1] = tested on: Staphylococcus aureus; details: Concentration 20 uM; ASSAY_TEST Inhibition of Bacterial Growth; detection method Absorption (OD600); MEDIA CAMHB; plate type 384well; NBS; CORNING #3640; time 18 hr
# [2] = tested on: Escherichia coli; details: Concentration 20 uM; ASSAY_TEST Inhibition of Bacterial Growth; detection method Absorption (OD600); MEDIA CAMHB; plate type 384well; NBS; CORNING #3640; time 18 hr
Structure (SMILES),Inhibition [1] [%],Inhibition [2] [%]
Cc1cccc(Nc2ccccc2C(=O)O)c1C [MEFENAMIC ACID],15.6,6.03
Cc1[nH]cnc1CN1CCc2c(c3ccccc3n2C)C1=O.Cl [ALOSETRON HYDROCHLORIDE],8.61,9.19
CNCCCN1c2ccccc2CCc2ccccc21.Cl [DESIPRAMINE HYDROCHLORIDE],7.54,-0.24
O=c1cnn([C@@H]2O[C@H](CO)[C@@H](O)[C@H]2O)c(=O)[nH]1 [6-AZAURIDINE],-22.3,4.59
CNCCCC12CCC(c3ccccc31)c1ccccc12.Cl [MAPROTILINE HYDROCHLORIDE],15.07,6.19
NS(=O)(=O)c1cc2c(cc1Cl)NCNS2(=O)=O [HYDROCHLOROTHIAZIDE],6.38,-0.12
O.OC[C@H]1O[C@@H](n2cnc3c(NC4CCCC4)nc(Cl)nc32)[C@@H](O)C1O (stereo partly specified),16.71,-5.97
Cn1cnc([N+](=O)[O-])c1Sc1ncnc2[nH]cnc12 [AZATHIOPRINE],18.19,3.51
CCCN[C@H]1CCc2nc(N)sc2C1 [PRAMIPEXOLE],-18.52,2.75
CC(C)(C#N)c1cc(Cn2cncn2)cc(C(C)(C)C#N)c1 [ANASTROZOLE],-10.48,4.02
C[C@]12C=CC(=O)C=C1CC[C@@H]1[C@@H]2[C@@H](O)C[C@@]2(C)[C@H]1CC[C@]2(O)C(=O)CO [PREDNISOLONE],7.56,7.41
CC(C)c1nc(CN(C)C(=O)N[C@H](C(=O)N[C@@H](Cc2ccccc2)C[C@H](O)[C@H](Cc2ccccc2)NC(=O)OCc2cncs2)C(C)C)cs1 [RITONAVIR],13.2,-0.63
O=C1CN(/N=C/c2ccc(-c3ccc([N+](=O)[O-])cc3)o2)C(=O)[N-]1.[Na+] [DANTROLENE SODIUM],4.1,-9.64
CC(=O)/N=c1/sc(S(N)(=O)=O)nn1C [METHAZOLAMIDE],5.78,3.59
CC(C)Oc1ccc2c(=O)c(-c3ccccc3)coc2c1 [IPRIFLAVONE],16.93,5.9
NS(=O)(=O)c1cc2c(cc1C(F)(F)F)NCNS2(=O)=O [HYDROFLUMETHIAZIDE],14.86,7.25
CC(=O)OCC(=O)[C@@]1(O)CC[C@H]2[C@@H]3C[C@H](C)C4=CC(=O)C=C[C@]4(C)[C@H]3[C@@H](O)C[C@@]21C [METHYLPREDNISOLONE ACETATE],6.17,-0.44
Nc1nc(O)c2ncn(CCC(CO)CO)c2n1 [PENCICLOVIR],6.12,2.89
